Data published in PubChem BioAssay.
“And” between values parts separate entries of the source, which are not always exact repeats. Equal values may be shown once. The list shows a part of the results. The source made the active and inactive calls. Unless noted, no stated cut-off is given here; in the data, active means activation above about 8.9%; inactive means the rest.

Assays:
[1] = target: Serine protease HTRA1 (Homo sapiens) (UniProt Q92743); experiment: confirming inhibition of human HTRA1 – biochemical, fluorescence polarization, confirmation (AID 540248;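 active means mean inhibition over three repeats above a set limit taken from the earlier primary screen, cut at about 37% in these data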;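 further: 0% = HTRA1 with DMSO and 100% = wells lacking HTRA1; inhibitors block probe binding so polarization drops and inhibition rises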); settings: recombinant HTRA1, FP-rhodamine activity-based probe, at 5.96 µM, hits give high values
[2] = StAR promoter reporter inhibitors, counter-screen for LRH-1 inverse agonist project, cell-based, luminescence, high throughput (AID 651611; in the data active means inhibition above about 28%); settings: StAR promoter luciferase reporter counterscreen, at 3.6 µM, hits give high values
[3] = target: Nuclear receptor subfamily 5 group A member 2 (Homo sapiens) (UniProt O00482); experiment: NR5A2 activity suppression in reporter cells – cell-based, luminescence, confirmation (AID 651613; in the data active means inhibition above about 42%;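 further: HEK293T cells co-transfected with LRH-1 and StAR promoter luciferase reporter; 0% = vehicle wells and 100% = parental cells lacking receptor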); settings: cell-based LRH-1 luciferase reporter, inverse agonism; at 3.6 µM; hits give high values
[4] = target: Steroidogenic factor 1 (Homo sapiens) (UniProt Q13285); experiment: inverse agonism at SF1 nuclear receptor – cell-based, luminescence, high throughput, counter-screen for LRH-1 inverse agonist project (AID 651614; in the data active means inhibition above about 44%;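 further: cells cotransfected with StAR promoter reporter and SF1 expression vector; 0% = vehicle on cells with receptor and 100% = vehicle on cells lacking receptor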); settings: cell-based SF1 luciferase reporter, at 3.6 µM, hits give high values
[5] = compounds suppressing VP16-driven luciferase signal – cell-based, luminescence, high throughput, counter-screen for LRH-1 inverse agonist project (AID 651615; in the data active means inhibition above about 33%); settings: Gal4-VP16 luciferase reporter cells, at 3.6 µM, hits give high values
[6] = BSA probe fluorescence interference – biochemical, TAMRA-labeled BSA, counter-screen for TCR-CD3 interaction inhibitor project (AID 652035; in the data active means inhibition above about 23%;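 further: 0% = buffer low control and 100% = reference high control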); settings: TAMRA-labeled BSA probe fluorescence counterscreen; at 9.4 µM; hits give high values
[7] = system: T-cell receptor (TCR)-CD3 interaction, human; experiment: blockers of TCR binding to CD3 – biochemical, fluorescence, TAMRA-labeled TCR probe, confirmation (AID 652036; in the data active means inhibition above about 19%); settings: TAMRA-labeled TCR probe fluorescence binding assay; at 9.4 µM; hits give high values
[8] = target: (Lyso)-N-acylphosphatidylethanolamine lipase (Mus musculus) (UniProt Q8VD66); experiment: mouse ABHD4 hydrolase blockers, triplicate – biochemical, fluorescence polarization, confirmation (AID 720658;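 active means mean inhibition across replicates above the hit cutoff set in the primary screen, cut at about 30% in these data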;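 further: 0% = wild-type ABHD4 with DMSO and 100% = catalytically dead S159A mutant with DMSO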); settings: purified mABHD4, FP-Rh probe fluorescence polarization; at 8.92 µM; hits give high values
[9] = system: HIV-1 integrase (multimerization); experiment: stimulation of HIV-1 integrase oligomerization – biochemical, TR-FRET, counter-screen for LEDGF/p75 integration inhibitor project (AID 1053131); settings: TR-FRET HIV-1 integrase multimerization, at 7.7 µM, hits give high values
[10] = compounds disturbing TR-FRET signal readout – biochemical, HIV-1 IN multimerization, artefact control for LEDGF/p75-dependent integration inhibitor project, confirmation (AID 1053135;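 active means inhibition above the mean over all tested compounds plus 3 SD, which no compound reached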;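 further: 0% = integrase with antibodies and DMSO and 100% = antibodies without integrase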); settings: TR-FRET optical interference counterscreen, at 7.7 µM, hits give high values
[11] = system: HIV-1 integrase / human LEDGF/p75 complex; experiment: blockers of LEDGF/p75-dependent integrase activity – biochemical, TR-FRET, confirmation (AID 1053136; in the data active means inhibition above about 14%); settings: TR-FRET LEDGF/p75-dependent HIV-1 integration, at 3.7 µM, hits give high values
[12] = target: Nuclear receptor coactivator 3 (Homo sapiens) (UniProt Q9Y6Q9); experiment: NCOA3 GAL4-fusion reporter inhibition – cell-based, luminescence, quadruplicate, confirmation (AID 588792;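 active means mean inhibition over 43.08%, the solvent-only control mean plus 3 SD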;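 further: 0% = DMSO treated cells and 100% = gossypol at 36 µM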); settings: HEK293 GAL4-SRC3 luciferase reporter, at 3.6 µM, hits give high values
[13] = system: transactivating tegument protein VP16 (Human herpesvirus 1), Gal4-VP16 luciferase reporter; experiment: repression of VP16-driven luciferase reporter – cell-based, luminescence, high throughput, counter-screen for SRC3 inhibitor project (AID 588794; in the data active means inhibition above about 30%); settings: mammalian cells, at 3.6 µM, hits give high values
[14] = target: Nuclear receptor coactivator 1 (Homo sapiens) (UniProt Q15788); experiment: NCOA1 GAL4-fusion reporter inhibition – cell-based, luminescence, quadruplicate, confirmation (AID 588820;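 active means mean inhibition above 46.68%, the untreated control wells mean plus 3 SD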;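 further: 0% = DMSO wells and 100% = gossypol 36 µM treated wells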); settings: HEK293 GAL4-SRC1 luciferase reporter, at 3.6 µM, hits give high values
[15] = repression of VP16-driven luciferase reporter – cell-based, luminescence, high throughput, counter-screen for SRC1 inhibitor project (AID 588824; in the data active means inhibition above about 25%); settings: cell-based VP16 transactivation luciferase luminescence; at 3.6 µM; hits give high values
[16] = target: Photoreceptor-specific nuclear receptor (Homo sapiens) (UniProt Q9Y5X4); experiment: retest of NR2E3-NCOR disrupting agonists – cell-based, luminescence, CHO-S two-hybrid, confirmation (AID 624378;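 active means average inhibition above a cutoff equal to the mean inhibition of all tested compounds plus one SD, cut at about 70% in these data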;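 further: 0% = DMSO in NR2E3 cells and 100% = DMSO in cells lacking NR2E3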); settings: CHO-S mammalian two-hybrid NR2E3-NCOR, luciferase luminescence; at 3.98 µM; hits give high values
[17] = nonselective effects on VP16 transactivation – cell-based, luminescence, CHO-S, high throughput, counter-screen for NR2E3 agonist project, confirmation (AID 624379;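 active means mean inhibition above a cutoff equal to the average over all tested compounds plus one standard deviation, cut at about 70% in these data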;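 further: 0% = DMSO with VP16-transfected cells and 100% = DMSO with cells lacking VP16; higher means less reporter light so more repression of VP16 activity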); settings: CHO-S GAL4-VP16 luciferase reporter, at 3.98 µM, hits give high values
[18] = VP16-driven transactivation reporter suppression – cell-based, luminescence, HEK293, counter-screen for COUP-TFII antagonist project (AID 687007; in the data active means inhibition above about 13%); settings: HEK293 Gal4-VP16 luciferase reporter, at 8.5 µM, hits give high values
[19] = target: COUP transcription factor 2 (Homo sapiens) (UniProt P24468); experiment: retest of COUP-TFII reporter suppressors – cell-based, luciferase reporter, HEK293, triplicate, confirmation (AID 687008;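 active means mean inhibition over three repeats above a set limit taken from the earlier primary screen, cut at about 38% in these data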;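 further: 100% = cells given the luciferase reporter alone without the COUP-TF2 vector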); settings: HEK293 NGFI-A luciferase reporter, luminescence; at 8.5 µM; hits give high values
[20] = potentiators of IFN-gamma STAT1 reporter activity – cell-based, HTS, luciferase reporter, confirmation (AID 1262;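 active means activation above a set limit carried over from the earlier primary STAT1 screen, cut at about 140% in these data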;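 further: simple ratio to median IFN-gamma plus DMSO wells so 0% means no light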); settings: NIH 3T3 STAT1-luciferase reporter, IFN-gamma potentiation, luminescence; at 5.7 µM; hits give high values; 100% = IFN-gamma EC80 alone, no compound
[21] = enhancement of NF-kB transcriptional signalling – cell-based, HEK293T, luciferase luminescence, TNF-alpha, counter-screen for STAT1 activator project (AID 1306;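 active means activation above the mean of solvent-only control wells plus 3 SD, set per campaign, cut at about 130% in these data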;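 further: TNF-alpha given at a submaximal dose yielding about 80% of full reporter signal; values are well signal over median control so 100% means no change and 0% no light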); settings: HEK293T NF-kB luciferase reporter, TNF-alpha stimulated, at 5.7 µM, hits give high values, 100% = TNF-alpha with vehicle only
[22] = target: Signal transducer and activator of transcription 3 (Homo sapiens) (UniProt P40763); experiment: enhancers of IL-6 STAT3 transcription – U3A cells, luciferase, luminescence, counter-screen for STAT1 activator project, confirmation (AID 1316;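 active means activation above the solvent-only control well mean plus 3 SD, set per plate batch, cut at about 110% in these data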;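 further: 0% = no luminescence and 100% = median IL-6 plus DMSO wells; higher means more STAT3 reporter activation so hits are non-selective activators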); settings: U3A cells STAT3-luciferase reporter, IL-6, luminescence; at 5.7 µM; hits give high values; 100 = IL-6 alone, no compound effect; cells lack STAT1
[23] = system: TLR4-MyD88 interaction (human), BLA complementation; experiment: disruptors of TLR4 binding to MyD88 – cell-based, HeLa CL3-4, BLA complementation, FRET ratio, confirmation (AID 941;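 active means mean inhibition across three repeat runs above about 25% carried over from the earlier screen, limit read from the data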;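 further: plate controls were DMSO only for no effect and clavulanic acid blocking BLA at full dose for full effect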); settings: CCF4 FRET ratio, at 8.4 µM, hits give high values
[24] = BLA reporter interference in HeLa cells – cell-based, full-length BLA, CCF4 FRET ratio, artefact control for TLR4-MyD88 binding inhibitor project, confirmation (AID 1237;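 active means mean inhibition over three repeats above about 26% taken from the earlier screen, limit read from the data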;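 further: HeLa cells stably expressing beta-lactamase reporter as counterscreen for TLR4-MyD88 inhibitors; 0% = DMSO and 100% = clavulanic acid full inhibition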); settings: at 8.4 µM, hits give high values
[25] = target: Toll-like receptor 9 (Homo sapiens) (UniProt Q9NR96); experiment: disruptors of TLR9 binding to MyD88 – cell-based, CHO, BLA complementation, fluorescence, triplicate, confirmation (AID 540250;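 active means mean inhibition across three repeats above about 21% taken from the earlier screen, limit read from the data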;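 further: blue over green emission ratio reports constitutive TLR9 MyD88 association via BLA complementation; 0% = DMSO vehicle wells and 100% = clavulanate BLA inhibitor wells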); settings: CCF4 FRET ratio, at 4.98 µM, hits give high values
[26] = BLA reporter readout interference – cell-based, fluorescence, artefact control for TLR9-MyD88 binding inhibitor project (AID 540251;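 active means mean inhibition above a 50% cutoff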;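 further: counterscreen of TLR9-MyD88 hits on CMV-driven BLA in CHO-K1 cells; 0% = DMSO alone and 100% = clavulanate blocking BLA; higher means less blue over green ratio so more BLA blockade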); settings: CHO-BLA cells, CCF4 FRET ratio, at 4.98 µM, hits give high values
[27] = CHO cell viability loss – luminescence, single concentration, cytotoxicity control for TLR9-MyD88 binding inhibitor project (AID 588336; in the data active means inhibition above about 11%); settings: TLR9-MyD88 CHO cells cytotoxicity, at 4.98 µM, hits give high values
[28] = target: Receptor-interacting serine/threonine-protein kinase 2 (Homo sapiens) (UniProt O43353); experiment: inhibitors of RIPK2 association with NOD2 – fluorescence, CHO cells, BLA complementation, triplicate, confirmation (AID 624370;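 active means mean inhibition across replicates above a set limit taken from the earlier primary screen, cut at about 21% in these data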;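 further: 0% = DMSO-only wells and the high end = clavulanate BLA-blocked wells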); settings: CCF4 FRET, at 4.98 µM, hits give high values
[29] = BLA reporter readout interference – cell-based, CHO-K1 CMV-bla, CCF4 FRET, fluorescence, artefact control for NOD2-RIPK2 interaction inhibitor project, confirmation (AID 624371;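 active means mean inhibition above the low-control mean inhibition plus three low-control SD, cut at about 11% in these data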;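 further: 0% = DMSO only wells and 100% = clavulanate high control wells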); settings: CCF4 FRET ratio, counterscreen, at 4.98 µM, hits give high values
[30] = reduced OD of T4-infected AddAB+ E. coli – absorbance, E. coli V3065, T4 phage, triplicate, AddAB inhibitor project, confirmation (AID 488942;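 active means mean inhibition above a set limit taken from the earlier primary screen, cut at about 13% in these data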;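 further: higher means less bacterial growth since AddAB block lets phage replicate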); settings: E. coli V3065 expressing H. pylori AddAB, at 11.9 µM, hits give high values, T4 phage with gene 2 nonsense mutations
[31] = reduced OD of phage-infected RecBCD+ V66 E. coli – absorbance, mutant T4 phage, counter-screen for AddAB inhibitor project (AID 488955;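 active means mean inhibition above the mean of solvent-only control wells plus 3 SD, cut at about 4% in these data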;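 further: optical density read after an 18 h incubation at 37 °C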); settings: OD growth, at 11.9 µM, hits give high values
[32] = bacterial growth inhibitors – absorbance, counter-screen for AddAB inhibitor project, confirmation (AID 488956; in the data active means inhibition above about 25%); settings: bacterial viability, absorbance (AddAB counterscreen); at 11.9 µM; hits give high values
[33] = reduced OD of V66 E. coli with T4 gene 2 phage – absorbance, RecBCD inhibitor project, confirmation (AID 651982;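 active means mean inhibition over triplicates exceeding the hit threshold derived in the original primary screen, cut at about 11% in these data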); settings: E. coli V66 + T4 2- phage, growth OD; at 11.9 µM; hits give high values
[34] = bacterial growth inhibition – absorbance, high throughput, counter-screen for RecBCD inhibitor project (AID 651983; in the data active means inhibition above about 20%;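 further: E. coli strain V66 grown with compound alone and no phage infection; 0% = bacteria with DMSO vehicle only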); settings: E. coli viability, absorbance (OD) growth; at 11.9 µM; hits give high values
[35] = reduced optical density, T4-challenged addAB+ bacteria – absorbance, E. coli V3065, T4 phage, counter-screen for RecBCD inhibitor project, confirmation (AID 651984;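 active means mean inhibition above the solvent-only control wells' mean plus 3 SD, cut at about 22% in these data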;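 further: higher means less bacterial growth from phage killing when AddAB is blocked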); settings: E. coli expressing H. pylori AddAB + T4 phage, OD growth; at 11.9 µM; hits give high values; gene 2 mutant T4, recBCD-deleted host

Chain of Steroidogenic factor 1 (Homo sapiens) (Q13285 whole entry, looked up, the tested form may be a part): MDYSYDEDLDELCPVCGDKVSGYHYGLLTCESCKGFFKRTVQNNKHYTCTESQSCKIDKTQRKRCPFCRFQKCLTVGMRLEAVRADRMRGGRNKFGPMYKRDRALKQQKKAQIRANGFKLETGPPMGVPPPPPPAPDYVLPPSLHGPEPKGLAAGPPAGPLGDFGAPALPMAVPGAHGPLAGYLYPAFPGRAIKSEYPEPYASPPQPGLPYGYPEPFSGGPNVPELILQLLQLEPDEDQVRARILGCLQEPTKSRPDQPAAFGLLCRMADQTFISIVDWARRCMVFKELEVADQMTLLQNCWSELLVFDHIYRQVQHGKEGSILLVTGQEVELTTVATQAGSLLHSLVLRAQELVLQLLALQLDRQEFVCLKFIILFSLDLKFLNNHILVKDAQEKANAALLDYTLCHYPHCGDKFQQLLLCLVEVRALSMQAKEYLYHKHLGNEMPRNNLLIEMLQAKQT
Chain of Nuclear receptor coactivator 1 (Homo sapiens) (Q15788 whole entry, looked up, the tested form may be a part): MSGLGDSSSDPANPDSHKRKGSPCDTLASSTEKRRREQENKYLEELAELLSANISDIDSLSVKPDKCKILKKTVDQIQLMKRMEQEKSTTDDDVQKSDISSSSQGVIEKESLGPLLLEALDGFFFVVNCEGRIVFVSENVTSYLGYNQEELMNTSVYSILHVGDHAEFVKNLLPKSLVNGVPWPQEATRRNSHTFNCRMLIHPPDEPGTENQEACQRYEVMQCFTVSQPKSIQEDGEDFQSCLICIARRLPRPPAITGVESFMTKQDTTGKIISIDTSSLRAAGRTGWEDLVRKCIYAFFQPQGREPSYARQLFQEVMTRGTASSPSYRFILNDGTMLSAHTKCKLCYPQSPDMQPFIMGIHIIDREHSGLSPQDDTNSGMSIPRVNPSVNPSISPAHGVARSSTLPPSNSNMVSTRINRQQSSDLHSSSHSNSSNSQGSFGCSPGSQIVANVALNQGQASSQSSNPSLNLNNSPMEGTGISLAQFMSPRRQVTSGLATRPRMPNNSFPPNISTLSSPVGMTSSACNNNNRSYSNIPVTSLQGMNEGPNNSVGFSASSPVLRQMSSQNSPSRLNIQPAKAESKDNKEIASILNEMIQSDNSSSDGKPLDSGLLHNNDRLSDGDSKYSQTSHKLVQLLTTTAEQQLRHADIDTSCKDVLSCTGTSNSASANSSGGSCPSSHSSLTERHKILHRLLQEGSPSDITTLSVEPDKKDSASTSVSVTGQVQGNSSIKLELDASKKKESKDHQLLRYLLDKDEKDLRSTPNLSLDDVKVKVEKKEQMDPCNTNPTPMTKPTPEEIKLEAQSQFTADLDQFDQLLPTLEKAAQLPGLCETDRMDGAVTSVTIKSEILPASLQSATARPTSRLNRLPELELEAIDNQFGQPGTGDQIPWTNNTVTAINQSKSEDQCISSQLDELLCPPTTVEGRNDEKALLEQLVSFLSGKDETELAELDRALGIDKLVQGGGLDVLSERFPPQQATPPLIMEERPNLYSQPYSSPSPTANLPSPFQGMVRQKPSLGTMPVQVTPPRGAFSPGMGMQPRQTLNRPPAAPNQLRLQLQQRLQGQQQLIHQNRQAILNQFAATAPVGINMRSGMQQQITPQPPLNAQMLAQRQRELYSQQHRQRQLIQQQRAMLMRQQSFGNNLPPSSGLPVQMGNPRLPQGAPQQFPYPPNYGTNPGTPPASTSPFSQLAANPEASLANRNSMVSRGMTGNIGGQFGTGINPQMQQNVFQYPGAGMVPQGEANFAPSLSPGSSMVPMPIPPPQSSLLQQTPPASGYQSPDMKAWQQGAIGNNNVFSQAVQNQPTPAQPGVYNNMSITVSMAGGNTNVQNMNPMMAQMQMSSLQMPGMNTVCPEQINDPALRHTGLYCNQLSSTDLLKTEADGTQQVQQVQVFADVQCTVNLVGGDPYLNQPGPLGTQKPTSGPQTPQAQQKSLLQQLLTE
Chain of Nuclear receptor subfamily 5 group A member 2 (Homo sapiens) (O00482 whole entry, looked up): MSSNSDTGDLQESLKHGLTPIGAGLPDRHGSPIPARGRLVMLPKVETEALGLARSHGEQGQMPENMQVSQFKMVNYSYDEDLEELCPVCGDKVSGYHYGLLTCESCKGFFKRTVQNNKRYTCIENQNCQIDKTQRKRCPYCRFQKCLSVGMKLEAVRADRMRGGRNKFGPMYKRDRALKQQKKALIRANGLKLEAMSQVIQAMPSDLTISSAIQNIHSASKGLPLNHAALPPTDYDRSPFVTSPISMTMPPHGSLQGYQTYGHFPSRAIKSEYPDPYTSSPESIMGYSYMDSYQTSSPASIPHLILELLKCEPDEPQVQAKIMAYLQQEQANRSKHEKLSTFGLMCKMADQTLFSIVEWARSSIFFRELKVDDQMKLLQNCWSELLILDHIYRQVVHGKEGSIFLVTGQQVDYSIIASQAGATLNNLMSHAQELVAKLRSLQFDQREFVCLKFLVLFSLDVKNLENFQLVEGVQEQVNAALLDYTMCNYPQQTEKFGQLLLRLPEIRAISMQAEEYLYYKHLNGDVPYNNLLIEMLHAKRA
Chain of Receptor-interacting serine/threonine-protein kinase 2 (Homo sapiens) (O43353 whole entry, looked up): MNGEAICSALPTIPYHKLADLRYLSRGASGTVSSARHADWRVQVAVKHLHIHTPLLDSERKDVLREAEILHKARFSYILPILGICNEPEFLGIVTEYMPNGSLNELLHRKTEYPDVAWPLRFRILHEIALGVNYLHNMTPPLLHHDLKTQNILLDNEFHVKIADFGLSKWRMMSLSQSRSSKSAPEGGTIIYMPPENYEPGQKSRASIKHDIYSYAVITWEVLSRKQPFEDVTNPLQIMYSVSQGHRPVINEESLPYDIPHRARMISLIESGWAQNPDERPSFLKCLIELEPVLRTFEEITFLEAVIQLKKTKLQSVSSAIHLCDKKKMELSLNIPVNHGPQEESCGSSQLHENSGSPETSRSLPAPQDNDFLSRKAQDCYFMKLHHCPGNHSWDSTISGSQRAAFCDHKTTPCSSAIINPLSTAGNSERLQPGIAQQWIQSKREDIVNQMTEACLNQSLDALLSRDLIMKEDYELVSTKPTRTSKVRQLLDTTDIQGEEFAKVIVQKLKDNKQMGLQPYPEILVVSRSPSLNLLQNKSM
Chain of (Lyso)-N-acylphosphatidylethanolamine lipase (Mus musculus) (Q8VD66 whole entry, looked up): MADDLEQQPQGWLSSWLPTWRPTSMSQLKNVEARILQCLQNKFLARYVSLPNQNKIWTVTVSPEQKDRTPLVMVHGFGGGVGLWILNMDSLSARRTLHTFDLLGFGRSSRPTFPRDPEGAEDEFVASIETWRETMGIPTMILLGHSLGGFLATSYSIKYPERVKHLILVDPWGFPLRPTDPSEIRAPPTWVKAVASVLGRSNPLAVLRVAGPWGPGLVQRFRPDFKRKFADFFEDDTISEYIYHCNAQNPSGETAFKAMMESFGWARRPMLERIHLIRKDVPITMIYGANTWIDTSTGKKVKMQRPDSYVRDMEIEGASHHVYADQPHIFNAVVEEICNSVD
Chain of Photoreceptor-specific nuclear receptor (Homo sapiens) (Q9Y5X4 whole entry, looked up): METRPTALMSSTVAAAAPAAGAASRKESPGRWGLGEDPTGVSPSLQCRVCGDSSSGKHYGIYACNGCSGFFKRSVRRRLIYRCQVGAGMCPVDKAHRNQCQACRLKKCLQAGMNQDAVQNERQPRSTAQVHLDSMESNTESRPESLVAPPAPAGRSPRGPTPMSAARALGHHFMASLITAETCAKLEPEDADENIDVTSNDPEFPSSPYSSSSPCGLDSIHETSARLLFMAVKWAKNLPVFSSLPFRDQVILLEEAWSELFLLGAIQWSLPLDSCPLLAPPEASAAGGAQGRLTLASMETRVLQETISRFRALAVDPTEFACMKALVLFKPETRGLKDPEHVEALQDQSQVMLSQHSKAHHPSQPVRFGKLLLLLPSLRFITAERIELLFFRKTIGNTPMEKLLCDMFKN
Chain of COUP transcription factor 2 (Homo sapiens) (P24468 whole entry, looked up): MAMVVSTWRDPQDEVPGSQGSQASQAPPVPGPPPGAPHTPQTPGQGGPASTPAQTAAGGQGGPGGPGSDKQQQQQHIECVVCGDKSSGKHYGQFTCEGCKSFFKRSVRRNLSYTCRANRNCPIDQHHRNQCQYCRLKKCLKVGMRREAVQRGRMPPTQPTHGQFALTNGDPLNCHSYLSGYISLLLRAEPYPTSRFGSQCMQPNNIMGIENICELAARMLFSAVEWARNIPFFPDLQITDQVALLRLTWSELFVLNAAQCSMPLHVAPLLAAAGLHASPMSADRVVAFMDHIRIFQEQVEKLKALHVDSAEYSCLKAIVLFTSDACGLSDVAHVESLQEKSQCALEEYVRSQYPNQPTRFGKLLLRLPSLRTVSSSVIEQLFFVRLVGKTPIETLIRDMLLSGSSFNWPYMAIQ

NC1=CC(=O)C(=O)c2cccnc21
active: inhibition [2] 35.9% | inhibition [3] 47.5% | inhibition [4] 45.5% | inhibition [8] 68.3% | activation [9] 45.1% | inhibition [11] 79.9%
inactive: inhibition [1] 24.5% | inhibition [5] 8.35% | inhibition [6] 6.36% | inhibition [7] 11.5% | inhibition [10] -160%

COc1ccc2c(c1)c(=Cc1ccc(N(C)C)cc1)c1cc(-c3ccccc3)[n+](C)n12
active: inhibition [12] 68.3% | inhibition [13] 82% | inhibition [14] 69.4% | inhibition [15] 83.8% | inhibition [16] 99% | inhibition [17] 81.4% | inhibition [18] 40.1% | inhibition [19] 86.4%
inactive: activation [9] 6.29% | inhibition [10] -22.4% | inhibition [11] -6.4%

NNc1cccc(C=Cc2ccccc2)cc1=O
inactive: inhibition [10] -47.7%
active: inhibition [1] 47.8% | activation [9] 13.3% | inhibition [11] 33.8%

Cc1ccc(NC(=O)Nc2ccc3oc(C)nc3c2)cc1
active: activation (% of control) [20] 200%
inactive: activation (% of control) [21] 128% | activation (% of control) [22] 102%

O=C1NC(=O)C2C1C(c1ccc([N+](=O)[O-])cc1)=NN2Cc1ccccc1 (centres undefined)
active: inhibition [23] 25.8% | inhibition [24] 42.9% | inhibition [25] 25.8% | inhibition [28] 49.4% | inhibition [29] 51.9%
inactive: inhibition [26] 25.6% | inhibition [27] 4.55%

COc1ccc2[nH]c3c(C)c4cc[n+](C)cc4c(C)c3c2c1
inactive: inhibition [14] 27.3% | inhibition [10] -47.7%
active: inhibition [15] 45% | inhibition [2] 49.8% | inhibition [3] 103% | inhibition [4] 51.9% | inhibition [5] 75% | activation [9] 9.5% | inhibition [11] 42.7%

CO/N=C(\C(=O)N[C@@H]1C(=O)N2C(C(=O)O)=C(COC(C)=O)CS[C@H]12)c1csc(N)n1 (stereo in doubt)
active: inhibition [30] 99.2% and 97% | inhibition [31] 99.5% and 97.6% | inhibition [32] 99.6% and 98.1% | inhibition [33] 100% and 96.2% and 102% | inhibition [34] 102% and 97.1% and 103% | inhibition [35] 102% and 96.3% | inhibition [11] 42.8%
inactive: activation [9] 0.25% | inhibition [10] -1.28%

Cc1ccccc1NCC(=O)N/N=C\c1ccc([N+](=O)[O-])s1
inactive: inhibition [6] 1.19% | inhibition [7] 7.69% | activation [9] -0.2% | inhibition [10] 1.03% | inhibition [11] -2.15%
